Bioassay records from PubChem BioAssay.
Only some compounds are listed: those with a hit (about 19% of all), similar ones and a draw of the others.
TGFb SMAD3 inh = qHTS for Inhibitors of TGF-b. HepG2 CAGA-GFP TGF-b/SMAD3 reporter, GFP fluorescence, 18 h; TGF-beta stimulated, 500 pg/mL final. Potency, µM (doses to about 46.1 µM), without a hit: at the highest dose activity, negative = inhibition, most hits filed as inhibitors. actives 1.2% (n = 410,000); also: potency is read from the fitted curve at half-maximal effect; % is scaled to controls: 0 for no effect and ±100 for the full control effect; nearly all actives have a fitted effect of over 65% in size
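GFP signal (ex488/em500-530) from TGF-beta-stimulated HEPG2 CAGA-GFP cells, 500 pg/mL final, 18 h at 37 degrees C in DMEM plus 1% FBS, normalized to unstimulated and DMSO-stimulated controls.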
DT40 TDP1 CPT = qHTS for Inhibitors of human tyrosyl-DNA phosphodiesterase 1 (TDP1): qHTS in cells in presence of CPT | chicken DT40 Tdp1-/-;hTDP1 cells + 20 nM CPT, ATP luminescence, 48 h | Potency, µM (doses to about 46.2 µM), for inactives: at the highest dose activity change, negative = growth inhibition, most hits filed as inhibitors | actives 12% (n = 420,000); also: potency is read from the fitted curve at half-maximal effect; % is scaled to controls: 0 for no effect and ±100 for the full control effect; nearly all actives have a fitted effect of over 55% in size
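Chicken DT40 Tdp1-/- cells complemented with human TDP1, 400 cells/well, exposed to compounds plus 20 nM camptothecin for at least 48 h at 37 C; viability read as ATP content by CellTiter-Glo luminescence.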
HepG2 tox = qHTS for Inhibitors of TGF-b: Cytotox Counterscreen; HepG2 CAGA-GFP viability, ATP luminescence, 18 h; Potency, µM (doses to about 46.1 µM), for inactives: at the highest dose activity change, negative = cytotoxicity, actives largely listed as cytotoxic; actives 0.76% (n = 410,000); AID 588856, 2011; also: potency is read from the fitted curve at half-maximal effect
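HepG2 CAGA-GFP cells (1000/well, DMEM with 1% FBS) received compound, then TGF-beta at 500 pg/mL final, and were incubated 18 hours at 37 degrees C. Viability was read by CellTiter-Glo luminescence. Media-only wells were set as complete cell-killing and DMSO as no toxicity.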
TDP1 cell noCPT = qHTS for Inhibitors of human tyrosyl-DNA phosphodiesterase 1 (TDP1): qHTS in cells in absence of CPT; Potency, µM (top dose mostly 46.2 µM), for the others: top-dose activity change, negative = growth inhibition, most hits filed as inhibitors; actives 15% (n = 420,000); DT40 Tdp1-/- hTDP1 cells, no CPT, ATP luminescence, 48 h; also: potency is read from the fitted curve at half-maximal effect; % is scaled to controls: 0 for no effect and ±100 for the full control effect; nearly all actives have a fitted effect of over 55% in size
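Compound effects on proliferation are scored in DT40 Tdp1-/-;hTDP1 cells in the absence of CPT. ATP levels (CellTiter-Glo luminescence) are recorded after a ≥48 hr, 37 °C incubation.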
IL-1B inflam inh = qHTS for Inhibitors of Inflammasome Signaling: IL-1-beta AlphaLISA Primary Screen. THP-1 LPS/ATP IL-1B secretion, AlphaLISA, 16 h; stronger effect = lower value. activity change, % at 57.5 µM. actives 4.7% (n = 360,000). AID 743279, 2014; in the data active = activity change below about -50%; inconclusive = mostly about -30% to -49%; also: % is scaled to controls: 0 for no effect and ±100 for the full control effect
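Secreted IL-1B measured by AlphaLISA bead assay after 16 h compound exposure of THP-1 cells; compounds (final up to 57.5 uM) added 1 h before LPS (250 ng/mL) and ATP (1.25 mM) stimulation; lower signal means less secretion.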
S-ASM inh = Inhibitors of Secretory Acid Sphingomyelinase (S-ASM): qHTS | Sphingomyelin phosphodiesterase (Homo sapiens), P17405 | placental ASM, HMU-PC fluorogenic substrate, 60 min | Potency, µM (doses to about 57.5 µM), for inactives: at the top dose activity change, negative = inhibition, most hits filed as inhibitors | actives 0.006% (n = 340,000) | AID 504937, 2011; also: potency is read from the fitted curve at half-maximal effect
Target sequence (P17405 47-631 limits assumed): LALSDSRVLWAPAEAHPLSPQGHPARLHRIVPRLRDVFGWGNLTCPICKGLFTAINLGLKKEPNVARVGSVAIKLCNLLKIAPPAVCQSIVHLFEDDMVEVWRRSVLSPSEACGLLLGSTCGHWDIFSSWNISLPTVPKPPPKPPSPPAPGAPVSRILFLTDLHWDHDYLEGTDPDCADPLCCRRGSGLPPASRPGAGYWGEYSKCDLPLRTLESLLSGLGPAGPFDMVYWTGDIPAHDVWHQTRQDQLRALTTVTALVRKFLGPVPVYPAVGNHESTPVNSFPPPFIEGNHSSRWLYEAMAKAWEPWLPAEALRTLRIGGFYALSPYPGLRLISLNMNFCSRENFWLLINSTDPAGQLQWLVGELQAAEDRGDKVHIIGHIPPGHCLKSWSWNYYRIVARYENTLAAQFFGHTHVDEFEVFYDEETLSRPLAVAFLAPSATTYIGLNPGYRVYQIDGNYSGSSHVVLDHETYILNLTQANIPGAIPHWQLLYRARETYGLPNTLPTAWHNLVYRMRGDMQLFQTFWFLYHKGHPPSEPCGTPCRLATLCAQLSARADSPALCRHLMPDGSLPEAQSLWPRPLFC
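Human placenta-derived ASM preincubated with compound 10 min at room temperature, then reacted with 9 uM (final) fluorogenic HMU-PC substrate for 60 min at 37 C. Stop solution raises pH to 10; fluorescence read at Ex 386/Em 447 nm.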
Active calls of the source: *; u = inconclusive; x = no result shown; [ ] = another dose, or the depositor's remark. Unless noted, calls follow the shape of the dose curve; as a rule, active = well fitted curve in the direction sought with a large enough effect; inconclusive = small, poorly fitted or top-dose-only effect, or another doubt; inactive = no such curve, though single readings can be large; an effect the other way counts as inactive or inconclusive.

SMILES | TGFb SMAD3 inh | DT40 TDP1 CPT | HepG2 tox | TDP1 cell noCPT | IL-1B inflam inh | S-ASM inh
CCc1ccccc1NC(=O)Cn1c(=O)n(CCCCCC(=O)NCc2ccc(C)cc2)c(=O)c2sccc21 | 6% | u | 9% | u | x | x
Cc1ccc2nc(Nc3ccc(F)cc3)c3nncn3c2c1 | -12% | -17% | 8% | 7% | 27 | -2%
O=C(/C=C/c1ccc(F)cc1)NC(=S)Nc1ccccc1O | -4% | u | -1% | 18µM* | u | -6%
O=C(Nc1cccc(Cl)c1)Nc1nnc(CSCCOc2ccc(Cl)cc2)s1 | u | 3.3µM* | -12% | 3.3µM* | -27 | -1%
Cn1c(=O)[nH]c(=O)c2c1nc(N1CCCC1)n2CCCSc1nc2ccccc2o1 | -3% | 23µM* | -4% | u | 12 | -1%
Cc1ccc(/C=N/NC(=O)c2cc(-c3ccc(C)o3)[nH]n2)cc1 | 2% | 13µM* | -10% | 15µM* | 6 | -6%
CCN(c1ccccc1)S(=O)(=O)c1ccc(C(=O)N2CCN(c3ccccc3)CC2)cc1 | u | u | -16% | 21µM* | 0 | -1%
Cc1ccc(CNC(=O)C(C)n2nc(C)c3sc4ccccc4c3c2=O)cc1 (centres undefined) | 12% | u | -2% | u | x | x
COc1ccc(S(=O)(=O)NCC(c2cccnc2)N2CCN(c3ccc(F)cc3)CC2)cc1C (centres undefined) | -27% | 15µM* | -6% | 16µM* | u | -4%
CC(C)(C)NC(=O)CSc1nc2ccc(NC(=O)CSc3nnc(N)s3)cc2s1 | -17% | 21µM* | 9% | 9.2µM* | -8 | 2%
CN(CC(=O)Nc1ccccc1Cl)C(=O)c1cccc(S(=O)(=O)N2CCN(Cc3ccccc3)CC2)c1 | u | 12µM* | 0% | 9.2µM* | -15 | 3%
COc1cc(F)ccc1-c1csc(C(O)(c2ccccc2)C(F)(F)F)n1 (centres undefined) | u | 23µM* | 22µM* | 15µM* | u | x
C/C(=N\Nc1nc2ccccc2s1)c1cccs1 | u | u | -25% | u | -83* | -15%
COc1ccc(CNC(=O)CN(C(=O)Cn2nnc(-c3ccccc3F)n2)c2ccc(C)cc2)cc1 | -5% | -5% | -16% | 16% | 6 | 2%
O=C(CSc1ccccn1)N1CCN(C(=O)CSc2ccccn2)CC1 | -3% | 5% | -2% | 2% | 20 | -1%
COc1cccc2cc(C(=O)NCCc3c(C)[nH]c4ccc(F)cc34)c(=O)oc12 | -1% | x | -18% | x | x | x
CC(C)(C)N(Cc1ccccc1)C(=O)COC(=O)c1ccccc1SCC(=O)N1CCCC1 | 1% | u | 10% | u | -52* | 2%
Cc1cccc(CNC(=O)c2cnn(-c3ncc(C)c(-c4cccs4)n3)c2C2CC2)n1 | x | -5%[9.04 µM] | x | -24% | x | x
COc1ccc(Oc2nc3c(C)cccn3c(=O)c2/C=C(\C#N)c2nc3ccccc3[nH]2)cc1 | x | u | -13% | u | x | x
Cc1n[nH]c(=O)nc1N1CCN(c2ccccc2)CC1 | u | 1% | -27% | 1% | -16 | 6%
Cn1c(=O)[nH]c(=O)c2c1nc(N1CCCCC1)n2CCCSc1nc2ccccc2s1 | -15% | 13µM* | -7% | 13µM* | u | -12%
CCCOc1ccccc1C(=O)N(Cc1ccco1)C1CCS(=O)(=O)C1 (centres undefined) | 0% | u | -2% | 18µM* | 16 | 3%
CCc1nc2ccc(C(=O)Nc3ccc4c(c3)OCC(=O)N4)cn2c1N(C)C(=O)Cc1ccccc1 | 13% | -15% | 0% | -25% | -22 | x
COc1cccc(-c2nc(C(=O)NCCCN3CCOCC3)cc3c2[nH]c2ccccc23)c1 | u | 9.2µM* | -45% | 8.2µM* | -64* | 8%
CCOC(=O)C1=C(C)N(C[C@@H]2CC[C@@H](Cc3ccc(-c4ccccc4)cc3)O2)C(=O)NC1C1CC1 (some centres undefined) | u | u | -24% | 21µM* | 11 | -2%
SMILES | TGFb SMAD3 inh | DT40 TDP1 CPT | HepG2 tox | TDP1 cell noCPT | IL-1B inflam inh | S-ASM inh
Cc1ccc(NC(=O)CN(C)Cc2cccs2)cc1Cl | -8% | u | -10% | 21µM* | -17 | 2%
CC1Nc2ncnc(N3CCN(c4ccccc4)CC3)c2N(Cc2ccc(Br)cc2)C1=O (centres undefined) | u | u | -19% | 21µM* | u | -15%
COc1ccc(C)cc1S(=O)(=O)NCC(c1ccco1)N1CCc2ccccc2C1 (centres undefined) | -17% | 29µM* | -19% | u | -10 | 2%
CS/C(=N\S(=O)(=O)c1ccc(F)cc1)c1ccccc1 | 60% | u | 0% | u | x | x
CC(C)n1cc(/C=N/Nc2ccc(C(=O)O)cc2)c2ccccc21 | -8% | 0% | -25% | 2% | 41 | 53%
O=[N+]([O-])c1cccc(COc2ccc(CN3CCOCC3)cc2)c1 | 7% | u | -29% | 16µM* | -17 | 2%
Cn1c(SCC(=O)NC2CCCC2)nnc1-c1cccs1 | -2% | 5% | 10% | -11% | 1 | 4%
Cn1c(=S)c2[nH]c(SCCC(C)(C)C)nc2n(C)c1=O | u | 1.5µM* | -33% | 1µM* | 0 | -1%
O=C(c1cccs1)c1cn(CCOc2ccccc2F)c2ccccc12 | -18% | u | 6% | 18µM* | x | x
CC1CCc2nc(NC(=O)C3COc4ccccc4O3)sc2C1 (centres undefined) | 0% | 16µM* | -30% | 21µM* | -18 | 7%
CCOC(=O)N1CCN(C(=O)c2ccccc2NC(=O)COc2ccccc2C)CC1 | -8% | u | -30% | 21µM* | 0 | 3%
C/C(N)=C(/C#N)C(=O)CSc1nc2ccccc2c(=O)n1Cc1ccc(F)cc1 | 11µM* | u | -46% | u | -11 | -7%
CC(C)(C)NC(=O)C(c1ccccc1)n1c(-c2ccc(-c3ccccc3)cc2)nc2ccccc21 (centres undefined) | x | u | x | u | 10 | x
COc1ccc(NC(=O)c2cc(-c3cc(F)ccc3OC)n[nH]2)c(OC)c1 | 54% | 26µM* | -16% | u | x | x
